Where “and” joins values, the source holds several entries; their conditions need not be identical. Equal values may be shown once. Read-outs that look alike come from different tables or passages of the source.

Experimental findings from publication PMC5540273 (PLoS ONE, 2017) are described below.

The subject of one experiment is TNIK. The following applies: concentration: 1 μM, replicates: in singlicate; n = 1.
In another experiment the test system is TNK1. The settings on record: concentration: 1 μM, replicates: in singlicate; n = 1.
For a further experiment, the system named is TNK2. The settings on record: n = 1.
The next experiment has as its system TNNI3K. The settings on record: n = 1.
For another experiment, the system named is T1, TRKA.
T1 construct: gene NTRK1
The settings on record: concentration: 1 μM, replicates: in singlicate; n = 1.

The test system of a further experiment is TRKB. The settings on record: n = 1.
Another experiment relates to T2, TRKC.
T2 construct: gene NTRK3
The following applies: n = 1.

Another experiment concerns TRPM6. The settings on record: n = 1.
A further experiment concerns TSSK1B. The settings on record: n = 1.
For another experiment, the system named is TSSK3. The following applies: n = 1.
Where [1] appears, read: concentration: 1 μM, replicates: in singlicate.
[2] abbreviates: concentration: 1 μM,replicates: in singlicate, 1 µM.
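Further: KINOMEscan kinase panel screen.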

On to `O=C(Nc1ccccc1)Nc1cccc(Oc2ccc3nccn3n2)c1`, for which the “%Inh” value with TNIK was determined as 7%; in the experiment with TNK1, 23%; with TNK2 (setting [1]), 0%; with TNNI3K (setting [1]), 0%; in the experiment with TRKA, 0%; in the experiment on TRKB (setting [1]), 0%. For the same molecule, the “%Inh” value is 27% in the experiment with TRKC (setting [1]), 0% in the experiment with TRPM6 (setting [1]), 0% in the experiment on TSSK1B (setting [1]) and 0% with TSSK3 (setting [1]).
Turning to `Cc1cccc(-c2nc(-c3ccc(S(C)(=O)=O)cc3)sc2-c2ccnc(NCCc3ccccc3)c2)c1`, the “%Inh” value in the experiment on TNIK came out at 10%; in the experiment on TNK1, 0%; with TNK2 (setting [1]) it was 0%; in the experiment on TNNI3K (setting [1]), 0%; in the experiment with TRKA, 0%; in the experiment with TRKB (setting [1]) it was 0%. Moreover, the “%Inh” value turned out to be 15% with TRKC (setting [1]), 0% in the experiment with TRPM6 (setting [1]), 0% with TSSK1B (setting [1]) and 0% in the experiment with TSSK3 (setting [1]).
As for `O=C(O)COc1ncnc2cc(-c3ccc4[nH]ncc4c3)sc12`, the “%Inh” value with TNIK is on record as 10%; in the experiment with TNK1 it was 0%; in the experiment with TNK2 (setting [1]), 0%; in the experiment on TNNI3K (setting [1]) it was 0%; in the experiment on TRKA, 33%; with TRKB (setting [1]) it was 42%. The “%Inh” value with TRKC (setting [1]) came to 0%; with TRPM6 (setting [1]), 6%; in the experiment on TSSK1B (setting [1]), 0%; in the experiment on TSSK3 (setting [1]) it was 0%.
Turning to `COc1cc2ncn(-c3cc(OCC4CCCO4)c(C(N)=O)s3)c2cc1OC` (stereo not drawn) [GSK204607], the “%Inh” value with TNIK is reported as 27%; in the experiment on TNK1, 0%; with TNK2 (setting [1]) it was 17%; in the experiment on TNNI3K (setting [1]), 0%; in the experiment with TRKA, 15%; in the experiment with TRKB (setting [1]), 0%. The “%Inh” value with TRKC (setting [1]) was determined as 0%; in the experiment with TRPM6 (setting [1]), 0%; in the experiment with TSSK1B (setting [1]), 0%; with TSSK3 (setting [1]) it was 10%.
Consider `CSc1nn2c(=O)cc(N3CCOCC3)nc2n1Cc1cccc(C(F)(F)F)c1C` [GSK2363608], for which the “%Inh” value was 0% in the experiment on TNIK; 0% with TNK1; 17% and 30% in the experiment with TNK2 (setting [2]); 1% and 10% with TNNI3K (setting [2]); 0% with TRKA; 0% and 3% with TRKB (setting [2]). Further, the “%Inh” value with TRKC (setting [2]) was 0% and 11%; in the experiment with TRPM6 (setting [2]), 22% and 0%; with TSSK1B (setting [2]), 18% and 77%; in the experiment with TSSK3 (setting [2]), 18% and 6%.
Take `O=C1NC(=O)C(N2CCc3ccccc32)=C1c1ccccc1Cl` [SB-373598]: the “%Inh” value is listed as 5% with TNIK; 3% in the experiment on TNK1; 11% with TNK2 (setting [1]); 4% in the experiment with TNNI3K (setting [1]); 22% in the experiment with TRKA; 0% in the experiment on TRKB (setting [1]). In addition, the “%Inh” value in the experiment with TRKC (setting [1]) came to 4%; in the experiment with TRPM6 (setting [1]), 11%; with TSSK1B (setting [1]), 8%; with TSSK3 (setting [1]), 18%.
Turning to `Fc1cccc(COc2nnc(-c3ccc4c(c3)CCO4)o2)c1`, the “%Inh” value in the experiment with TNIK was determined as 14%; with TNK1, 0%; in the experiment with TNK2 (setting [1]), 0%; in the experiment on TNNI3K (setting [1]) it was 0%; in the experiment on TRKA, 24%; in the experiment with TRKB (setting [1]) it was 0%. Moreover, the “%Inh” value was found to be 48% with TRKC (setting [1]), 0% in the experiment with TRPM6 (setting [1]), 0% with TSSK1B (setting [1]) and 0% in the experiment on TSSK3 (setting [1]).
On to `Fc1cc(Cl)ccc1Nc1ccnc2cc(-c3ccc(CN4CCCCC4)o3)ccc12` [GW560116], for which the “%Inh” value was 10% in the experiment with TNIK; 0% in the experiment on TNK1; 2% in the experiment on TNK2 (setting [1]); 0% with TNNI3K (setting [1]); 4% with TRKA; 19% in the experiment with TRKB (setting [1]). The “%Inh” value in the experiment with TRKC (setting [1]) is given as 12%; in the experiment on TRPM6 (setting [1]), 0%; with TSSK1B (setting [1]) it was 0%; with TSSK3 (setting [1]) it was 8%.
On to `CS(=O)(=O)c1ccc(-c2c(-c3ncn[nH]3)sc(N3CCOCC3)c2C#N)cc1`, for which the “%Inh” value in the experiment with TNIK was determined as 20%; with TNK1, 55%; in the experiment on TNK2 (setting [1]), 17%; with TNNI3K (setting [1]) it was 0%; in the experiment on TRKA, 13%; in the experiment on TRKB (setting [1]), 0%. For the same molecule, the “%Inh” value is reported as 0% with TRKC (setting [1]), 0% in the experiment with TRPM6 (setting [1]), 29% with TSSK1B (setting [1]) and 5% with TSSK3 (setting [1]).
`C[C@@H]1CCCCN1c1cc(-c2ccc3c(N)n[nH]c3c2)nc(N)n1` [GSK2258759]: the “%Inh” value in the experiment with TNIK is on record as 0%; in the experiment on TNK1, 0%; with TNK2 (setting [1]) it was 18%; in the experiment with TNNI3K (setting [1]), 0%; in the experiment on TRKA it was 0%; in the experiment on TRKB (setting [1]) it was 0%. In addition, the “%Inh” value in the experiment with TRKC (setting [1]) came out at 0%; in the experiment with TRPM6 (setting [1]), 16%; in the experiment on TSSK1B (setting [1]), 0%; in the experiment with TSSK3 (setting [1]) it was 2%.
Take `COc1ccc(CNC(=O)NC2CCN(c3ccnc(Nc4cc(OC)c(OC)c(OC)c4)n3)C2)cc1` (stereo not drawn) [GSK1379748]: the “%Inh” value in the experiment with TNIK was 0%; in the experiment on TNK1 it was 0%; in the experiment with TNK2 (setting [1]) it was 4%; in the experiment with TNNI3K (setting [1]) it was 10%; in the experiment on TRKA, 73%; with TRKB (setting [1]), 23%. The “%Inh” value was determined as 40% in the experiment with TRKC (setting [1]), 18% with TRPM6 (setting [1]), 0% in the experiment with TSSK1B (setting [1]) and 10% in the experiment on TSSK3 (setting [1]).
`Cc1c(Cn2ccn3c(=O)cc(N4CCOCC4)nc23)cccc1C(F)(F)F` [GSK2289044]: the “%Inh” value in the experiment on TNIK is reported as 3%; with TNK1, 0%; with TNK2 (setting [1]), 6%; with TNNI3K (setting [1]), 2%; in the experiment with TRKA, 1%; in the experiment on TRKB (setting [1]) it was 0%. The “%Inh” value is given as 0% with TRKC (setting [1]), 12% with TRPM6 (setting [1]), 12% in the experiment on TSSK1B (setting [1]) and 6% in the experiment on TSSK3 (setting [1]).
With `COc1cccc(NC(=O)NC2CCN(c3ccnc(Nc4ccc(F)cc4)n3)C2)c1` (stereo not drawn) [GSK1379721], the “%Inh” value turned out to be 0% with TNIK; 0% with TNK1; 0% in the experiment on TNK2 (setting [1]); 2% in the experiment on TNNI3K (setting [1]); 42% with TRKA; 59% with TRKB (setting [1]). The “%Inh” value turned out to be 80% with TRKC (setting [1]), 26% in the experiment with TRPM6 (setting [1]), 9% in the experiment with TSSK1B (setting [1]) and 23% in the experiment on TSSK3 (setting [1]).
For `Cn1ccc2ncnc(Oc3ccc(Nc4nc5ccccc5[nH]4)cc3)c21`, the “%Inh” value with TNIK, with TNK1, in the experiment on TNK2 (setting [1]), in the experiment with TNNI3K (setting [1]), in the experiment on TRKA and in the experiment on TRKB (setting [1]) was 0% in each case. Moreover, the “%Inh” value in the experiment on TRKC (setting [1]) is 0%; with TRPM6 (setting [1]), 100%; in the experiment with TSSK1B (setting [1]), 0%; in the experiment with TSSK3 (setting [1]), 0%.
Regarding `Cn1ccc2ncnc(Oc3ccc(NC(=O)Nc4ccccc4)cc3)c21`, the “%Inh” value in the experiment on TNIK was 3%; with TNK1 it was 0%; in the experiment on TNK2 (setting [1]), 0%; in the experiment with TNNI3K (setting [1]), 0%; with TRKA, 4%; with TRKB (setting [1]), 0%. The “%Inh” value in the experiment on TRKC (setting [1]) is reported as 15%; in the experiment on TRPM6 (setting [1]), 0%; with TSSK1B (setting [1]) it was 0%; in the experiment on TSSK3 (setting [1]) it was 0%.
Take `CC1=C(C(=O)Nc2cc3cn[nH]c3cc2F)C(c2ccc(C(F)(F)F)cc2)CC(=O)N1` (stereo not drawn) [GSK429286]: the “%Inh” value stood at 0% in the experiment with TNIK; 0% in the experiment on TNK1; 15% in the experiment on TNK2 (setting [1]); 3% with TNNI3K (setting [1]); 0% in the experiment with TRKA; 0% in the experiment with TRKB (setting [1]). Further, the “%Inh” value is recorded as 0% in the experiment on TRKC (setting [1]), 0% in the experiment on TRPM6 (setting [1]), 13% with TSSK1B (setting [1]) and 14% in the experiment on TSSK3 (setting [1]).
As to `COc1ccccc1-c1ccc2c(NC(=O)C3CC3)n[nH]c2n1` [SB-711239], the “%Inh” value in the experiment on TNIK is given as 0%; in the experiment on TNK1, 4%; in the experiment with TNK2 (setting [1]), 8%; with TNNI3K (setting [1]), 14%; in the experiment with TRKA it was 24%; in the experiment on TRKB (setting [1]), 0%. Also, the “%Inh” value in the experiment on TRKC (setting [1]) is recorded as 20%; with TRPM6 (setting [1]) it was 0%; with TSSK1B (setting [1]) it was 0%; in the experiment on TSSK3 (setting [1]), 21%.
Turning to `CS(=O)(=O)c1ccc(-c2nc3n(c2-c2ccncc2)CCC3)cc1` [SKF-105942], the “%Inh” value was found to be 0% in the experiment with TNIK; 0% with TNK1; 42% in the experiment on TNK2 (setting [1]); 19% in the experiment on TNNI3K (setting [1]); 0% with TRKA; 0% in the experiment with TRKB (setting [1]). For the same molecule, the “%Inh” value with TRKC (setting [1]) is 0%; in the experiment on TRPM6 (setting [1]), 0%; in the experiment with TSSK1B (setting [1]), 100%; with TSSK3 (setting [1]) it was 6%.
